# Data from PubChem BioAssay (Tox21).
# Records with an inconclusive call do not appear. Active and inactive are the calls of the source. Calls follow the shape of the dose curve; as a rule, active = well fitted activation curve with a large enough effect in the signal ratio in the repeat runs (not every such curve was filed as active); inconclusive = weak or mixed curves, or effect the other way; inactive = flat fitted curve, though single readings scatter; the % refers to the signal ratio.
# Target: Bile acid receptor (Homo sapiens) (UniProt Q96RI1)
# Test: qHTS assay to identify small molecule agonists of the farnesoid-X-receptor (FXR) signaling pathway (AID 743220)
# Settings: HEK293T FXR-UAS-bla, beta-lactamase FRET ratio, 16 h; series mostly up to 62.6 µM; activation: at the top concentration
# Description: National Center for Advancing Translational Sciences [NCATS]
# NIH Chemical Genomics Center [NCGC]
# U.S. Environmental Protection Agency [EPA]
# National Institutes of Environmental Health Sciences [NIEHS]
# National Toxicology Program [NTP]
# U.S. Food and Drug Administration [FDA]
# The farnesoid-X-receptor (FXR), a nuclear hormone receptor, is highly expressed in liver, intestine, kidney and adrenal cortex. Natural ligands of FXR are the bile acids (Cholic acid, Chenodeoxy cholic acid etc). FXR is an important regulator of diverse metabolic pathways, including the bile acid homeostasis, lipid and glucose metabolisms. FXR regulates the expression of target genes by binding either as a monomer or as a heterodimer with the retinoid X receptor (RXR). Numerous studies have reported that FXR exerts protective function during cholestasis, diabetes, liver regeneration, and cancer. To identify compounds that activate FXR signaling, GeneBLAzer FXR-UAS-bla HEK 293T cell line (Invitrogen, Carlsbad, CA) containing a beta-lactamase reporter gene under the control of a UAS response element was used to screen the Tox21 10K compound library.
# Tox21 Assay Protocol Summary:
# FXR-bla cells were dispensed at 5000 cells/5uL/well in 1536-well black wall/clear bottom plates using a Multidrop Combi (Thermo Fisher Scientific, Waltham, MA) dispenser. After the assay plates were incubated at 37C and 5% CO2 for 5 h, 23 nL of compounds dissolved in DMSO, positive controls or DMSO only was transferred to the assay plate by a Pintool station (Kalypsys, San Diego, CA). The assay plates were incubated at 37C for 16 h. After 1 uL of LiveBLAzerTM B/G FRET substrate was added using a Bioraptr Flying Reagent Dispenser (FRD) workstation (Beckman Coulter, Indianapolis, IN), the plates were incubated at room temperature for 2 h, and fluorescence intensity was measured by an Envision plate reader (PerkinElmer, Shelton, CT).
# % is scaled to controls: 0 for no effect and ±100 for the full control effect.
# Sequence of Bile acid receptor (Homo sapiens) (Q96RI1 whole entry, looked up): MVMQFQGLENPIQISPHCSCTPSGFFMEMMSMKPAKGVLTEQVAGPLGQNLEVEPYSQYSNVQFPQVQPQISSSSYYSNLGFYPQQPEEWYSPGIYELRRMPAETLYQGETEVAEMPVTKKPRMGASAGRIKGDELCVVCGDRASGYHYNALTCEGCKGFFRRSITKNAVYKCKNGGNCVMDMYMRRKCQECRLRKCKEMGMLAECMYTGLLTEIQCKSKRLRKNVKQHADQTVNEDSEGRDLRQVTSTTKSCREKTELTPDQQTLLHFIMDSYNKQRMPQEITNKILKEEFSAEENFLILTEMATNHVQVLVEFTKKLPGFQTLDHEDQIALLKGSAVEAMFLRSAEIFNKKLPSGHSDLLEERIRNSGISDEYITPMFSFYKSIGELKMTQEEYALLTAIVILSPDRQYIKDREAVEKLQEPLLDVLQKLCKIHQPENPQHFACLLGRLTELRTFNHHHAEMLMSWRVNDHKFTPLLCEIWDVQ
row,Compound,activation
1,CNC1CCCN(c2c(F)cc3c(=O)c(C(=O)O)cn(C4CC4)c3c2OC)C1 (stereo not given),-4.19% (inactive)
2,CCC(=O)OCc1ccc(OC)cc1,-0.264% (inactive)
3,Cc1ccc2nc(N)[nH]c(=O)c2c1Sc1ccncc1,-4.74% (inactive)
4,CSSc1ccoc1C,0% (inactive)
5,O=C(O)CCS,1.71% [at 81.1 µM] (inactive)
6,CC(=O)NNC(C)=O,2.25% [at 81.1 µM] (inactive)
7,CCCCCC,-1.42% (inactive)
8,C=C(C)c1ccccc1,1.2% (inactive)
9,Cc1ccc(Cl)cc1N,0.336% [at 81.1 µM] (inactive)
10,CSCC[C@H](NC(=O)[C@H](Cc1c[nH]c2ccccc12)NC(=O)CCNC(=O)OC(C)(C)C)C(=O)N[C@@H](CC(=O)O)C(=O)N[C@@H](Cc1ccccc1)C(N)=O,3.34% (inactive)
11,CC1CCc2nccnc21 (stereo not given),-0.51% (inactive)
12,O=C1NC(=O)c2cccc3cccc1c23,0.542% (inactive)
13,Nc1ccc(S(=O)(=O)NCc2ccccc2)cc1,-4.37% (inactive)
14,CCN(CC)CCNC(=O)c1cc(Cl)c(N)cc1OC,1.24% (inactive)
15,c1ccc2sc(SSc3nc4ccccc4s3)nc2c1,-2.38% [at 29.1 µM] (inactive)
16,CC(C)OC(=O)c1ccccc1C(=O)OC(C)C,0.616% (inactive)
17,CCC1CCC(CCC(=O)O)C1 (stereo not given),-2.28% [at 81.1 µM] (inactive)
18,Cc1ccc(N(CCO)CCO)cc1,-0.705% (inactive)
19,CCN(Cc1cccc(S(=O)(=O)O)c1)c1ccc(C(=C2C=CC(=[N+](CC)Cc3cccc(S(=O)(=O)O)c3)C=C2)c2ccccc2S(=O)(=O)[O-])cc1,1.21% (inactive)
20,CC(C)(O)c1coc(S(=O)(=O)NC(=O)Nc2c3c(cc4c2CCC4)CCC3)c1,-1.31% (inactive)

row,Compound,activation
1,c1ccc(CNc2ncnc3c2ncn3C2CCCCO2)cc1 (stereo not given),-0.228% (inactive)
2,CC(C)Cc1ccc(CC(=O)O)cc1,2.36% (inactive)
3,Nc1nc(-c2ccc([N+](=O)[O-])cc2)cs1,-3.38% [at 81.1 µM] (inactive)
4,CCCCCCCC(=O)OCCCCCC,1.15% (inactive)
5,CC1=C2[C@@H]([C@H](C)CC[C@H]2/C=C(\C)C(=O)O)[C@H](O)C1,-1.18% (inactive)
6,O=C(O)/C=C/c1ccc(O)c(O)c1,-2.03% [at 81.1 µM] (inactive)
7,Cc1ccc2c(c1[N+](=O)[O-])C(=O)c1ccccc1C2=O,-0.306% (inactive)
8,CC(C)(C)CCCCCCOC(=O)c1ccccc1C(=O)OCCCCCCC(C)(C)C,0.585% (inactive)
9,O=[N+]([O-])C1(Br)COCOC1,-3.48% (inactive)
10,ClC1=C(Cl)C1(Cl)Cl,0.0077% [at 81.1 µM] (inactive)
11,COc1ccc(N)c([N+](=O)[O-])c1,0.778% (inactive)
12,CCN(CC)CCOC(=O)C(c1ccccc1)c1ccccc1,-1.28% (inactive)
13,Cc1cc([N+](=O)[O-])ccc1N,2.45% (inactive)
14,CC(C)COC(=O)c1ccc(O)cc1,1.19% (inactive)
15,COC(=O)c1sccc1S(N)(=O)=O,-1.76% (inactive)
16,CCN(CC)C(=O)N1CCN(C)CC1,0.297% (inactive)
17,COc1cc(NS(=O)(=O)c2ccc(N)cc2)nc(C)n1,-0.234% (inactive)
18,Cc1c(C2(c3cc(Br)c(O)c(Br)c3C)OS(=O)(=O)c3ccccc32)cc(Br)c(O)c1Br,-4.9% (inactive)
19,Cc1ccc(Nc2c(F)cccc2Cl)c(CC(=O)O)c1,2.9% (inactive)
20,COc1cc(NCc2ccc3nc(N)nc(N)c3c2C)cc(OC)c1OC,2.85% (inactive)
